Results reported in PubChem BioAssay (NCI).
The panel holds about 79,000 compounds, 15% with a hit somewhere; the sample as a whole holds those more often. Unmarked numbers belong to inactive results. Calls of active or inactive are those of the source. Rule as the data show it: active = growth inhibition above about 70%; inactive = the rest.

Experiment: NCI Yeast Anticancer Drug Screen. Data for the cln2 rad14 strain (AID 165);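 also: 0% = growth equal to vehicle treated cultures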
Settings: S. cerevisiae cln2 rad14 strain, active compounds read high
Protocol: Growth inhibition of yeast strains with defined genetic alterations is measured as a screen for potential anti-cancer activity. Selected strains with alterations in DNA damage repair or cell cycle control were exposed to compounds and growth inhibition was measured relative to vehicle treated controls. The strain used in this assay is cln2 rad14

[1] = at 5.0 µM (retest, dose inferred, filed as 0.5)
[2] = at 50.0 µM (retest, dose inferred, filed as 5.0)

Row | Compound | growth inhibition [1] [%] | growth inhibition [2] | growth inhibition (at 50.0 µM)
1 | NCC(O)CSCc1ccc(Cl)cc1 (stereo not given) | -7 | 10% | 86.5% (active)
2 | OC1C#CCSCC#C/C=C\1 (stereo not given) | 60 | 93% (active) | 52%
3 | CC(C)OC(CCC#N)c1ccc(Cl)cc1 (stereo not given) | 48 | 46% | 6.8%
4 | CCCCCCCCCC/C=C\CC(=O)O | 7 | 14% | 9.65%
5 | O=C1c2ccccc2-c2ccc(NC(=O)C3CCCCC3C(=O)O)cc21 (stereo not given) | -20 | -58% | 12.7%
6 | CCOc1nc(OCC)nc(-c2cccn2-c2ccccc2)n1 | 55 | 83% (active) | –
7 | CCOC(=O)c1sc2[n+](c1C)C(=O)/C(=C/c1cc(OC)c(OC)c(OC)c1)S2 | 13 | 78% (active) | 55.5%
8 | O=C1C=CC(=Nc2ccc3c(c2)Cc2cc(Cl)ccc2-3)O1 | 7 | 99% (active) | 98.2% (active)
9 | Nc1ccc2ncc(Nc3ccc(Cl)c(Cl)c3)nc2c1 | 42 | 95% (active) | 73.7% (active)
10 | Clc1ccc(C(c2ccc(Cl)cc2)N2CCNCC2)cc1 | 61 | 88% (active) | –
11 | O=C1c2ccccc2C(=O)C1C(c1ccc(F)cc1)C1C(=O)c2ccccc2C1=O | 27 | 89% (active) | 85.8% (active)
12 | CCCC(=O)OC(OC(=O)CCC)c1ccc([N+](=O)[O-])o1 | 1 | 8% | 12.1%
13 | CN(C)CCNC(=O)c1cccc2nc3c4ccccc4c4ccccc4c3nc12 | 18 | 95% (active) | 95% (active)
14 | CCCCCCCCCCCCCCCCOCC(Cl)COP(=O)(O)OP(=O)(O)OCC1OC(n2cnc3c(N)ncnc32)C(O)C1O (stereo not given) | 24 | 79% (active) | -30.4%
